Source: PubChem
aSyn yeast rescue: qHTS of alpha-syn Inhibitors: NCGC Sytravon Library Screen; Potency, µM (top dose mostly 46.1 µM), hits mostly activators; S. cerevisiae alpha-synuclein toxicity rescue, BacTiter-Glo growth, 24 h; 94,000 tested, 0.02% active; active means well fitted activation curve with a large enough effect
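Growth restoration measured by BacTiter-Glo luminescence after 24 hr at 30 deg C; alpha-synuclein yeast, raffinose-pregrown to mid-log, were added at OD600=0.02 in galactose medium onto pinned compounds.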
Each line names hits and unclear results; the compound was inactive in the other large screens. Many of the other results were omitted from the sample, so hits are more common in it than they were.

Cc1cc(C)c2nc(N(Cc3cccnc3)C(=O)c3cccs3)sc2c1	none
Cc1cccc2sc(N(Cc3cccnc3)C(=O)CCc3ccccc3)nc12	none
Cc1ccc2nc(N(Cc3cccnc3)C(=O)Cc3ccccc3)sc2c1	none
Cc1cccc2sc(N(Cc3cccnc3)C(=O)Cc3ccccc3)nc12	aSyn yeast rescue 10µM
Cc1cc(C)c2nc(N(Cc3cccnc3)C(=O)Cc3ccccc3)sc2c1	aSyn yeast rescue 13µM
Cc1cccc2sc(N(Cc3cccnc3)C(=O)c3ccco3)nc12	none
